Where “and” joins values, the source holds several entries; their conditions need not be identical. Identical values can stand only once. More than one record can exist for a structure, and the calls need not agree. Calls of active or inactive are those of the source. The calls were made as follows: active = hit-call score of the fitted dose curve at least 0.9, where 1 is the maximum; inactive = score below 0.9.
Legend:
[1] = biological target: Bile acid receptor (Homo sapiens) (UniProt Q96RI1); test: ATG_IR1_CIS: Attagene CIS-FACTORIAL HepG2 Assay for human Nuclear Receptor Subfamily 1 Group H Member 4 (NR1H4), IR1 submotif (AID 2282946); conditions: IR1 reporter transcription, actives raise or lower the signal
Bile acid receptor (Homo sapiens), sequence (Q96RI1 whole entry, looked up, the tested form may be a part): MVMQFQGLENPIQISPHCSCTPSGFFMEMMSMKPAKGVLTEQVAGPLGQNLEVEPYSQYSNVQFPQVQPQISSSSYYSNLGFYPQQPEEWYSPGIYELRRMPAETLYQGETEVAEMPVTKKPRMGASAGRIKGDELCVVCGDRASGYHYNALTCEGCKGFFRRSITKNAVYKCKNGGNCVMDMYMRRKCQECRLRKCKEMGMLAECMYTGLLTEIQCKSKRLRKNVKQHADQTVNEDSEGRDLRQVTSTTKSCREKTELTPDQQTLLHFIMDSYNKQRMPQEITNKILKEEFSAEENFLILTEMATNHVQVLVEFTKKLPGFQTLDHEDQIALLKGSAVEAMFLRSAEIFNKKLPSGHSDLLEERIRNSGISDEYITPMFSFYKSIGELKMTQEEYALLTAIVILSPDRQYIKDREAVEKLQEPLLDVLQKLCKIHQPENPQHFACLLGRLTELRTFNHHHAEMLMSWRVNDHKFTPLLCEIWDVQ
Procedure, shortened: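 Cells (human HepG2) carry transiently transfected cis-promoter reporter transcription units. Compounds are incubated 24 h, total RNA is reverse-transcribed and amplified, and labelled fragments are resolved by capillary electrophoresis. Curves use DMSO as baseline.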

[2] = ATG_ISRE_CIS: Attagene CIS-FACTORIAL HepG2 Assay for human Interferon Regulatory Factor 1 (IRF1) binding to an Interferon-Stimulated Response Element (ISRE) (AID 2282948); conditions: HepG2 ISRE cis-reporter (Attagene), mRNA transcription readout; actives raise or lower the signal
Procedure, shortened: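 Transiently transfected HepG2 cells carrying cis-element reporter units, dosed 24 hours. Reporter mRNA quantified by RT-PCR, fluorescent primer extension, HpaI digestion and capillary electrophoresis. Bidirectional fitting relative to DMSO.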

[3] = ATG_M_32_CIS: Attagene CIS-FACTORIAL HepG2 Assay for M32 Transcription Factor (Internal Marker) (AID 2282949); conditions: HepG2 Attagene cis-factorial M32 reporter, mRNA; actives raise or lower the signal;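 also: background control marker of the multiplexed CIS panel rather than a real target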
Procedure, shortened: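 Fluorescent capillary electrophoresis peaks of HpaI-digested, FAM-labelled RT-PCR reporter products give the signal. Source: transiently transfected human liver HepG2 cells, 24 h after chemical dosing; bidirectional fitting against DMSO.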

[4] = ATG_M_06_CIS: Attagene CIS-FACTORIAL HepG2 Assay for M06 Transcription Factor (Internal Marker) (AID 2282950); conditions: HepG2 Attagene CIS-FACTORIAL M06 internal marker reporter; actives raise or lower the signal
Procedure, shortened: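 Internal background marker within multiplexed cis-reporter HepG2 system. Cells transiently transfected, dosed 24 h; reporter mRNA measured by RT-PCR, HpaI digestion and capillary electrophoresis. Bidirectional fit relative to DMSO.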

[5] = biological target: Hypoxia-inducible factor 1-alpha (Homo sapiens) (UniProt Q16665); test: ATG_HIF1a_CIS: Attagene CIS-FACTORIAL HepG2 Assay for human Hypoxia Inducible Factor 1 (HIF1A) (AID 2282951); conditions: HepG2 Attagene cis-factorial HIF1a reporter transcription; actives raise or lower the signal
Hypoxia-inducible factor 1-alpha (Homo sapiens), sequence (Q16665 whole entry, looked up): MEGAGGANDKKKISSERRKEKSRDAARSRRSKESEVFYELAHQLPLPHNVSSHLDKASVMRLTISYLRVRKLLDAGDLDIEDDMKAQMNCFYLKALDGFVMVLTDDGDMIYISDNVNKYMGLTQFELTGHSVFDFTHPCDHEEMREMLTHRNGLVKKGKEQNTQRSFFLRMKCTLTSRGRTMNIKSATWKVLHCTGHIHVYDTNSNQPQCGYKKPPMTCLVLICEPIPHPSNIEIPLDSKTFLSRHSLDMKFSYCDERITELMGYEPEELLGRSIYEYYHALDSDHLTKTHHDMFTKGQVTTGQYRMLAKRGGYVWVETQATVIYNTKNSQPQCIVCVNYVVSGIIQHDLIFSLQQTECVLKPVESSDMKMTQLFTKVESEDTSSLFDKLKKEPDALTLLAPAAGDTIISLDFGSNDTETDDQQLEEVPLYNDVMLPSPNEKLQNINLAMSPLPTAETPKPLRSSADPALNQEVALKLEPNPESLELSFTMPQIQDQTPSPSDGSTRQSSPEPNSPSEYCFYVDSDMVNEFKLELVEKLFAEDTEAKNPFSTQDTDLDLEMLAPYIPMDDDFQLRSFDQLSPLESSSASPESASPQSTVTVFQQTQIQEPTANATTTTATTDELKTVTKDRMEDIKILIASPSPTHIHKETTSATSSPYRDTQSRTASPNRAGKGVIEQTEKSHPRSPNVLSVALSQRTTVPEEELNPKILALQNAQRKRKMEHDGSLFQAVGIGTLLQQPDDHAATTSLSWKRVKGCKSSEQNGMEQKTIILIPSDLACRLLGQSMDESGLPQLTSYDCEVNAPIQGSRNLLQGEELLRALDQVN
Procedure, shortened: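 In this multiplexed cell assay, HepG2 cells bearing transfected cis reporters are dosed for 24 h and reporter mRNA is read by RT-PCR plus capillary electrophoresis; signal increases and decreases are both scored against DMSO.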

[6] = biological target: Hepatocyte nuclear factor 6 (Homo sapiens) (UniProt Q9UBC0); test: ATG_HNF6_CIS: Attagene CIS-FACTORIAL HepG2 Assay for human Hepatocyte Nuclear Factor 6 (HNF6) (AID 2282952); conditions: HepG2 Attagene cis-factorial HNF6 reporter transcription; actives raise or lower the signal
Hepatocyte nuclear factor 6 (Homo sapiens), sequence (Q9UBC0 whole entry, looked up): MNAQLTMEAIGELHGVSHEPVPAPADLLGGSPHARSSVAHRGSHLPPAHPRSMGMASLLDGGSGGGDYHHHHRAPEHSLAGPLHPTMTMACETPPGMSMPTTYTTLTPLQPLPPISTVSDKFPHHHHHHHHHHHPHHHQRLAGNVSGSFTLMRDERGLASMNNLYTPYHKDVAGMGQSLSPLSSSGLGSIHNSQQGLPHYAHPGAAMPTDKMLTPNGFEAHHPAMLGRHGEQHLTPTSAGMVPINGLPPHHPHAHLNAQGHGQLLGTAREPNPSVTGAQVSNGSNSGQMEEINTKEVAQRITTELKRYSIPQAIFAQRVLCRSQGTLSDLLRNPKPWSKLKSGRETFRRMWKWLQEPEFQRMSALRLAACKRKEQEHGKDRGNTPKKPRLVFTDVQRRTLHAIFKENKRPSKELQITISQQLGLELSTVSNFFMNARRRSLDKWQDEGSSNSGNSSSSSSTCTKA
Procedure, shortened: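 Cells are HepG2 carrying transiently transfected cis-promoter reporter units. Treatment lasts 24 h, after which reporter transcripts are reverse-transcribed, amplified, FAM-labelled and sized by capillary electrophoresis. DMSO serves as baseline.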

[7] = biological target: Heat shock factor protein 1 (Homo sapiens) (UniProt Q00613); test: ATG_HSE_CIS: Attagene CIS-FACTORIAL HepG2 Assay for human Heat Shock Transcription Factor 1 (HSE) (AID 2282953); conditions: HepG2 HSE cis-reporter, Attagene RNA transcription; actives raise or lower the signal
Heat shock factor protein 1 (Homo sapiens), sequence (Q00613 whole entry, looked up): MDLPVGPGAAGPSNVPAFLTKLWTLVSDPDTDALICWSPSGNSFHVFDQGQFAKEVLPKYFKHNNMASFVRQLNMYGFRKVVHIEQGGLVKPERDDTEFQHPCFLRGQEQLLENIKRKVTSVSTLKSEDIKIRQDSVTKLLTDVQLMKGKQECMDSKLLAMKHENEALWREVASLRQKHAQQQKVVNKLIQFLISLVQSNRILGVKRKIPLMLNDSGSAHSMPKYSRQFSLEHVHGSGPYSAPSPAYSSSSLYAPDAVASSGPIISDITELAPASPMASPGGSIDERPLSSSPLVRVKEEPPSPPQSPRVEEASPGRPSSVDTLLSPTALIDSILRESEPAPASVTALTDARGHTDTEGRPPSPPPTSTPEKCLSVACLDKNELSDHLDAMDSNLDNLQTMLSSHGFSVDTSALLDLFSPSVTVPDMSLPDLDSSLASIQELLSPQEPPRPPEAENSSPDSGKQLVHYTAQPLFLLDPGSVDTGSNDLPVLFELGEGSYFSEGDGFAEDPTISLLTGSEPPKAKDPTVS
Procedure, shortened: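 HepG2 cells transfected with cis-promoter reporter units sensing endogenous transcription factor activity; reporter mRNA quantified 24 h post-dose by RT-PCR and capillary electrophoresis of 6-FAM-labelled products. Bidirectional fitting against DMSO.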

[8] = ATG_MRE_CIS: Attagene CIS-FACTORIAL HepG2 Assay for human Metal Responsive Element (MRE) (AID 2282954); conditions: HepG2 MRE cis-reporter transcription, Attagene multiplex; actives raise or lower the signal
Procedure, shortened: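 Transient MRTU transfection of HepG2 (FuGene 6); 24 h dosing; total RNA → oligo(dT) RT, PCR, 6-FAM primer extension, HpaI cut, CE. Bidirectional fit vs DMSO.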

[9] = ATG_PBREM_CIS: Attagene CIS-FACTORIAL HepG2 Assay for human Phenobarbital-responsive Enhancer Module (PBREM) (AID 2282955); conditions: HepG2 PBREM cis-reporter, Attagene multiplexed transcription; actives raise or lower the signal
Procedure, shortened: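 After a 24 h incubation with test chemical, transfected HepG2 cells yield total RNA; reporter-specific RT-PCR products are fluorescently labelled, HpaI-digested and resolved by capillary electrophoresis against ROX size standards.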

[10] = biological target: Paired box protein Pax-6 (Homo sapiens) (UniProt P26367); test: ATG_Pax6_CIS: Attagene CIS-FACTORIAL HepG2 Assay for human Paired Box 6 (PAX6) (AID 2282956); conditions: HepG2 CIS-FACTORIAL PAX6 reporter transcription, RNA readout; actives raise or lower the signal
Paired box protein Pax-6 (Homo sapiens), sequence (P26367 whole entry, looked up): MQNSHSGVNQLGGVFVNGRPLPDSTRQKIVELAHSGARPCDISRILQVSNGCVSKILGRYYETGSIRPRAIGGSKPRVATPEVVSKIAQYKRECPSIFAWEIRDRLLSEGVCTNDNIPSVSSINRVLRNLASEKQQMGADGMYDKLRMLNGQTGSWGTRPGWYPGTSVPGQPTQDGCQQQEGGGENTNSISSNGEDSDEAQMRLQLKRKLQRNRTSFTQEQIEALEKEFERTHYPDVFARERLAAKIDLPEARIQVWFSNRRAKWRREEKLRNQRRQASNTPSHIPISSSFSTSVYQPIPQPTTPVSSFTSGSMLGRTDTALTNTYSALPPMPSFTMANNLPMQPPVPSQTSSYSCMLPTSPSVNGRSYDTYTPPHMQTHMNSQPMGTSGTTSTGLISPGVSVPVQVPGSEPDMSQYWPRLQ
Procedure, shortened: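 HepG2 cells transiently transfected with cis-promoter-driven multiplexed reporter units sensing endogenous transcription factor activity; 24 h chemical exposure. Reporter mRNA quantified by RT-PCR, 6-FAM labelling, HpaI digestion and capillary electrophoresis; bidirectional fit versus DMSO baseline.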

[11] = ATG_PXRE_CIS: Attagene CIS-FACTORIAL HepG2 Assay for human Pregnane X Receptor Element (PXRE) (AID 2282957); conditions: HepG2 Attagene CIS-FACTORIAL PXRE reporter, mRNA; actives raise or lower the signal
Procedure, shortened: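 Multiplexed cis-reporter assay in transiently transfected human HepG2 cells; 24 h chemical exposure. Reporter transcripts quantified by RT-PCR with fluorescent labeling and capillary electrophoresis.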

[12] = ATG_PPRE_CIS: Attagene CIS-FACTORIAL HepG2 Assay for human Peroxisome Proliferator-activated Response Element (PPRE) (AID 2282958); conditions: HepG2 PPRE cis-element reporter, Attagene transcription factor profiling; actives raise or lower the signal
Procedure, shortened: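 Multiplexed reporter transcription units under cis-regulatory promoters were transfected into HepG2 cells to capture endogenous factor activity. A 24 h incubation preceded RNA isolation and fluorescent RT-PCR fragment analysis.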

[13] = ATG_RORE_CIS: Attagene CIS-FACTORIAL HepG2 Assay for human RAR-related Orphan Receptor Element (RORE) (AID 2282959); conditions: HepG2 Attagene cis-factorial RORE reporter, mRNA; actives raise or lower the signal
Procedure, shortened: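 Fluorescence intensity of reporter-specific cDNA fragments, separated by capillary electrophoresis, gives the signal. Source: HepG2 liver cells transiently transfected with cis-element reporters and exposed 24 h; DMSO-normalized bidirectional fit.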

[14] = ATG_Sox_CIS: Attagene CIS-FACTORIAL HepG2 Assay for human SRY-box transcription factor (SOX) (AID 2282960); conditions: HepG2 Attagene cis-factorial SOX reporter, mRNA; actives raise or lower the signal
Procedure, shortened: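 After 24 h of chemical treatment, transfected HepG2 reporter cells are lysed for total RNA. Transcript levels come from RT-PCR with labelled primer extension and capillary electrophoresis, analysed bidirectionally versus DMSO.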

[15] = biological target: Transcription factor Sp1 (Homo sapiens) (UniProt P08047); test: ATG_Sp1_CIS: Attagene CIS-FACTORIAL HepG2 Assay for human Specificity Protein 1 (Sp1) (AID 2282961); conditions: HepG2 Sp1 cis-reporter transcription, actives raise or lower the signal
Transcription factor Sp1 (Homo sapiens), sequence (P08047 whole entry, looked up): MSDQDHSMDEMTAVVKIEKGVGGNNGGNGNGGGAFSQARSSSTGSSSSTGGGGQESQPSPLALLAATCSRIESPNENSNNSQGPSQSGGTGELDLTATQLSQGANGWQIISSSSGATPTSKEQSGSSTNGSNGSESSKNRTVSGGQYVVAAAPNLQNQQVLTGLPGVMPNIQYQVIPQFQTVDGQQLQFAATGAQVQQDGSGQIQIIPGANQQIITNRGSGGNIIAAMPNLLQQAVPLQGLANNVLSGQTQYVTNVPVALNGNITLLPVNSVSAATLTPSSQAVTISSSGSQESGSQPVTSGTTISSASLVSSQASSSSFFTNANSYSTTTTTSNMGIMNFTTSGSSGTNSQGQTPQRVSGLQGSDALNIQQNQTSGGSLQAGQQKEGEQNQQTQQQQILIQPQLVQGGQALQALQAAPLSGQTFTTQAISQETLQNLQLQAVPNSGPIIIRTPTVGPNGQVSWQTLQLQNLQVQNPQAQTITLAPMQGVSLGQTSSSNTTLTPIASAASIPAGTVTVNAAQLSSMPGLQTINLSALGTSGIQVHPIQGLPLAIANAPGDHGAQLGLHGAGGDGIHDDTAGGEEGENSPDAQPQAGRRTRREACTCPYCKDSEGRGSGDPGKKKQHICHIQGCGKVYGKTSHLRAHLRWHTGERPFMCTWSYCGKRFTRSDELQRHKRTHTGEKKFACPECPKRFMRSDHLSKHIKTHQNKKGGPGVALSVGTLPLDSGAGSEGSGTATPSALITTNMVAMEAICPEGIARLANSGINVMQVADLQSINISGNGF
Procedure, shortened: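 Sp1-driven reporter mRNA, read as capillary electrophoresis fluorescence after RT-PCR, in transiently transfected HepG2 cells dosed for 24 h; signal change in either direction relative to DMSO.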

[16] = ATG_SREBP_CIS: Attagene CIS-FACTORIAL HepG2 Assay for human Sterol Regulatory Element Binding (SREBP) (AID 2282962); conditions: HepG2 Attagene cis-factorial SREBP reporter, mRNA; actives raise or lower the signal
Procedure, shortened: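 HepG2 cells transiently transfected with multiplexed cis-promoter reporter units sensing endogenous transcription factors; reporter mRNA measured 24 h after dosing by RT-PCR, 6-FAM labeling, HpaI digestion and capillary electrophoresis. Bidirectional fit versus DMSO.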

[17] = biological target: Signal transducer and activator of transcription 3 (Homo sapiens) (UniProt P40763); test: ATG_STAT3_CIS: Attagene CIS-FACTORIAL HepG2 Assay for human Signal Transducer and Activator of Transcription 3 (STAT3) (AID 2282963); conditions: HepG2, Attagene cis-factorial STAT3 reporter transcription; actives raise or lower the signal
Signal transducer and activator of transcription 3 (Homo sapiens), sequence (P40763 whole entry, looked up): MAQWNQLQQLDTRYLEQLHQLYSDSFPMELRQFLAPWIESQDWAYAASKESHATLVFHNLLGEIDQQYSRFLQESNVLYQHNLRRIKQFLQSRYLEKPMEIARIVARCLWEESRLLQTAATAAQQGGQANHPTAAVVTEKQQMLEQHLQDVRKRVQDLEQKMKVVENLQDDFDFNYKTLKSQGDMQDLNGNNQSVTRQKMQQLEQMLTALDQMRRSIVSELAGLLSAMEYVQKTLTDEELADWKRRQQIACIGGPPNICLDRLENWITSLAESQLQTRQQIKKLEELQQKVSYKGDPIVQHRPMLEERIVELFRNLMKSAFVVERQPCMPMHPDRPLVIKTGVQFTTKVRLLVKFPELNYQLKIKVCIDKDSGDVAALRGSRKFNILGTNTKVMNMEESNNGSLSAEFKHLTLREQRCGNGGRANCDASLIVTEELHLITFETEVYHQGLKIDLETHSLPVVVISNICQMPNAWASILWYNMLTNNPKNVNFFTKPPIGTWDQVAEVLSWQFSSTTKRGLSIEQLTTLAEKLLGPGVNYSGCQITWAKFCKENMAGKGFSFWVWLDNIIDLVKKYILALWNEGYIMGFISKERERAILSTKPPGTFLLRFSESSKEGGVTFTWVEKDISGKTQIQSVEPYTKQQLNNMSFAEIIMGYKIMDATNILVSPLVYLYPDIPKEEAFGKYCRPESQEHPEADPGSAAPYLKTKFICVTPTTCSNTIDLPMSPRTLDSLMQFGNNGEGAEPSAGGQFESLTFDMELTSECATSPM
Procedure, shortened: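 Endogenous STAT3-responsive cis-element activity was read in transiently transfected HepG2 cells after 24 h treatment. Reporter transcripts were quantified via RT-PCR and capillary electrophoresis, with DMSO as negative control and bidirectional curve fitting.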

[18] = ATG_TA_CIS: Attagene CIS-FACTORIAL HepG2 Assay for human TA Basal Promoter (AID 2282964); conditions: HepG2 Attagene CIS-factorial TA basal promoter reporter; actives raise or lower the signal
Procedure, shortened: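 HepG2 cells transiently transfected with multiple reporter units under cis promoter elements, reporting endogenous transcription factor activity; this endpoint tracks the TA basal promoter as background control. Reporter mRNA after 24 h dosing measured by RT-PCR/capillary electrophoresis; bidirectional fits versus DMSO.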

[19] = ATG_TCF_b_cat_CIS: Attagene CIS-FACTORIAL HepG2 Assay for human T-Cell-Factor with beta-catenin (TCF/b-cat) (AID 2282965); conditions: HepG2 TCF/beta-catenin cis-reporter transcription, actives raise or lower the signal
Procedure, shortened: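 Measured: reporter mRNA in HepG2 transiently transfected with cis-promoter reporter units, 24 h after chemical addition. Fitting was bidirectional, DMSO as negative control.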

[20] = ATG_GRE_CIS: Attagene CIS-FACTORIAL HepG2 Assay for human Glucocorticoid Response Elements (GRE) (AID 2282947); conditions: HepG2 GRE cis-reporter, Attagene multiplex mRNA; actives raise or lower the signal
Procedure, shortened: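 Transient MRTU transfection of human HepG2 liver cells; cis-regulated reporters report endogenous factors. 24 h dosing → RNA isolation → RT-PCR → 6-FAM primer extension → HpaI cut → CE fragment analysis. Bidirectional fit, DMSO negative control.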

Measured: AC50

CCN(Cc1cccc(S(=O)(=O)O)c1)c1ccc(C(=C2C=CC(=[N+](CC)Cc3cccc(S(=O)(=O)O)c3)C=C2)c2ccccc2S(=O)(=O)[O-])cc1
not listed: [20]
inactive: all other assays above

O=C=NCCCCCCN=C=O
not listed: [20]
inactive: all other assays above

CCCCCCCCCCCO
not listed: [7] | [15] | [20]
inactive: all other assays above

CCCCCCCCOc1ccc(C(=O)c2ccccc2)c(O)c1
not listed: [20]
inactive: all other assays above

Cc1ncc(CO)c(CO)c1O
not listed: [5] | [9] | [20]
inactive: all other assays above

Oc1ccc2ccccc2c1
active: [2] 100 µM | [19] 77.3 µM and 100 µM
inactive: [20] | [2] | [3] | [4] | [5] | [6] | [7] | [8] | [10] | [11] | [13] | [14] | [15] | [16] | [17] | [18]

— PubChem BioAssay (EPA / NIEHS)
